From PubChem BioAssay (NCATS)
Several values for one entry are separate records, joined by “and”; a condition that tells them apart may be missing. Identical values can stand only once. Results filed as inconclusive are left out. Activity calls are given as the source filed them. Unless noted, calls come from the whole dose curve; as a rule, active = well fitted curve in the direction sought with a large enough effect; inconclusive = small, poorly fitted or top-dose-only effect, or another doubt; inactive = no such curve, though single readings can be large; an effect the other way counts as inactive or inconclusive.

Experiments:
[1] = Cell Viability - LYMP2-013 (AID 970); note: nearly all actives have a fitted effect of over 55% in size; note: potency is the fitted concentration of half-maximal effect
How it was run: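 CellTiter-Glo luminescence (cellular ATP) read after 30 min at RT. Cells: human lymphoblastoid line, 2500/well, 24 hr compound exposure at 37 C. Tetraoctylammonium bromide positive control; AC50 via standard Hill fit of qHTS titrations.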

[2] = Cell Viability - LYMP2-017 (AID 972);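 note: cells exposed to compound for 24 hours at 37 °C; nearly all actives have a fitted effect of over 55% in size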; note: potency is the fitted concentration of half-maximal effect; for activity change, negative = cytotoxicity: % is set by controls: 0 for no effect and ±100 for the full control effect
How it was run: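 Luminescent ATP read-out (CellTiter-Glo, 30 min RT) reports viable cell number. Cells: human lymphoblastoid line, 2500 per well, 5 hr preincubation, 24 hr compound exposure at 37 C. AC50 is derived from qHTS concentration-response data using the standard Hill model.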

[3] = Cell Viability - LYMP2-021 (AID 974);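 note: compound exposure lasts 24 hours at 37 °C; nearly all actives have a fitted effect of over 55% in size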; note: potency is the fitted concentration of half-maximal effect; for activity change, negative = cytotoxicity: % is set by controls: 0 for no effect and ±100 for the full control effect
How it was run: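 ATP luminescence (CellTiter-Glo, 30 min RT) after 24 h compound exposure at 37 C; 2500 human lymphoblastoid cells/well, 5 h settle beforehand. Cytotoxicity = concentration-dependent ATP drop, AC50 by Hill fit.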

[4] = Cell Viability - LYMP2-023 (AID 975);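 note: cells exposed to compound for 24 hours at 37 °C; nearly all actives have a fitted effect of over 55% in size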; note: potency is the fitted concentration of half-maximal effect;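 for activity change, negative = cytotoxicity: cellular ATP measured by luciferase luminescence as viability proxy; plate controls were DMSO only for no effect and 92 µM tetraoctylammonium bromide control for full effect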
How it was run: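 CellTiter-Glo luminescence after 30 min at room temperature; decrease in intracellular ATP reflects toxicity. Cells: human lymphoblastoid line, 2500/well, 24 hr compound exposure at 37 C. AC50 fitted to standard Hill equation from concentration-response.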

[5] = Cell Viability - LYMP2-025 (AID 976);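 note: plate controls were DMSO only for no effect and tetraoctylammonium bromide control for full effect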
How it was run: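 CellTiter-Glo luminescence (cellular ATP) after 24 h compound exposure at 37 C; LYMP2-025 human lymphoblastoid cells, 2500/well, complete medium. Tetraoctylammonium bromide positive control. AC50 by Hill equation fit of qHTS concentration-response.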

[6] = Cell Viability - LYMP2-002 (AID 977);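 note: plate controls were DMSO only for no effect and 92 µM tetraoctylammonium bromide for full effect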
How it was run: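 In this qHTS viability screen, 2500 human lymphoblastoid cells per well receive compound for 24 hr at 37 C, and luciferase-based ATP luminescence gives the viability signal. Tetraoctylammonium bromide serves as positive control.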

[7] = Cell Viability - LYMP2-012 (AID 982); note: potency is the fitted concentration of half-maximal effect;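 for activity change, negative = cytotoxicity: 0% = DMSO only and full loss = 92 µM tetraoctylammonium bromide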
[8] = Cell Viability - LYMP2-024 (AID 988); note: nearly all actives have a fitted effect of over 60% in size; note: potency is the fitted concentration of half-maximal effect;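 for activity change, negative = cytotoxicity: plate controls were DMSO only for no effect and 92 µM tetraoctylammonium bromide for full effect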
How it was run: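 ATP-based luminescence (CellTiter-Glo, 30 min RT) after 24 h compound exposure at 37 C of 2500 lymphoblastoid cells/well; decrease in ATP taken as cytotoxicity. qHTS concentration-response fitted to standard Hill equation for AC50.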

[9] = qHTS assay for environmental chemicals that activate the Aryl hydrocarbon Receptor (AhR) signaling pathway (AID 651777); settings: 1A2-DRE human hepatoma cells, luciferase, 24 h; activation: stronger effect = higher value; note: % of control where 0% means no effect; nearly all actives have a fitted effect of over 15% in size
How it was run: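 Concentration–response screening used 1,200 1A2-DRE cells per well, 24 hr compound exposure (37 C, 5% CO2), and One-Glo luminescence as the AhR-driven CYP1A2 reporter signal.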

[10] = Cell Viability - HepG2 (AID 433; calls by dose curve;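 note: potency is the fitted concentration of half-maximal effect; potency for ATP loss meaning cytotoxicity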); settings: qHTS
How it was run: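 Cytotoxicity is scored as loss of intracellular ATP in HepG2 cells exposed to compounds for 40 h. Concentration-response curves, normalized to DMSO and 100 uM tamoxifen, give AC50 values.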

[11] = Cell Viability - Mesenchymal (AID 546); settings: mesenchymal cells viability, qHTS; activity change, negative = cytotoxicity: at 91.7 µM (top of the series);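 note: cells exposed to compound for 40 hours before reading; 0% = DMSO only and -100% = 100 µM tamoxifen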
How it was run: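 In this qHTS cytotoxicity format, glomerulus-derived human mesenchymal kidney cells received compound for 40 hr, then luciferase-based ATP quantitation. Concentration-response data were fitted with the Hill equation.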

[12] = Cell Viability - LYMP1-003 - Assay at 40 hr (AID 964); note: nearly all actives have a fitted effect of over 60% in size; note: potency is the fitted concentration of half-maximal effect
How it was run: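 LYMP1-003 lymphoblastoid cells, 2500/well; 5 hr preincubation, 40 hr compound exposure, 37 C; CellTiter-Glo 30 min RT; luminescence; Hill-fit AC50. Positive control tetraoctylammonium bromide.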

[13] = Cell Viability - LYMP2-014 (AID 983); note: nearly all actives have a fitted effect of over 50% in size; note: potency is the fitted concentration of half-maximal effect;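 for activity change, negative = cytotoxicity: plate controls were DMSO only for no effect and 92 µM tetraoctylammonium bromide for full effect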
How it was run: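 2500 cells/well, 5 hr 37 C; cpd 24 hr 37 C, complete medium; CellTiter-Glo 30 min RT, luminescence; ATP loss = toxicity; AC50 via Hill eqn; tetraoctylammonium bromide positive control.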

[14] = Cell Viability - LYMP2-016 (AID 984)
How it was run: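 Acute toxicity in a Coriell human lymphoblastoid line is scored as loss of intracellular ATP over 24 h of treatment in complete medium. CellTiter-Glo signal is fitted across concentrations with the Hill equation to give AC50.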

[15] = Cell Viability - LYMP2-018 (AID 985); note: nearly all actives have a fitted effect of over 50% in size; note: potency is the fitted concentration of half-maximal effect;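 for activity change, negative = cytotoxicity: plate controls were DMSO only for no effect and tetraoctylammonium bromide at 92 µM for full effect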
How it was run: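 2500 cells/well; 5 hr 37 C; cmpd 24 hr 37 C, complete medium; CellTiter-Glo 30 min RT; luminescence. Tetraoctylammonium bromide positive control. AC50 via Hill fit.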

[16] = Cell Viability - LYMP2-020 (AID 986); note: nearly all actives have a fitted effect of over 55% in size; note: potency is the fitted concentration of half-maximal effect
How it was run: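 qHTS, 2500 cells/well; 5 hr then 24 hr compound exposure, 37 C; CellTiter-Glo luminescence after 30 min RT; ATP decrease taken as cytotoxicity; AC50 via Hill equation; tetraoctylammonium bromide positive control.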

[17] = Cell Viability - LYMP2-022 (AID 987); note: nearly all actives have a fitted effect of over 55% in size; note: potency is the fitted concentration of half-maximal effect
How it was run: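 Luminescent ATP read-out (CellTiter-Glo, 30 min, RT) after 24 hr, 37 C compound exposure of 2500 human lymphoblastoid cells/well in complete medium. Cytotoxicity taken as concentration-dependent ATP loss; AC50 from standard Hill equation.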

[18] = Cell Viability - LYMP1-002 - Assay at 40 hr (AID 994); note: nearly all actives have a fitted effect of over 60% in size; note: potency is the fitted concentration of half-maximal effect
How it was run: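 qHTS cytotoxicity; 2500 cells/well, 5 hr 37 C settle, compound 40 hr 37 C. CellTiter-Glo, 30 min RT, luminescence (ATP). Concentration-response, Hill fit → AC50. Pos. ctrl tetraoctylammonium bromide.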

[19] = qHTS assay for small molecule antagonists of retinoid X receptor alpha signaling (AID 588546; active = well fitted inhibition curve with a large enough effect in the signal ratio, with a control signal flat, not every such curve was filed as active; the % refers to the signal ratio;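 note: cells stimulated with 9-cis-retinoic acid as agonist; % is set by controls: 0 for no effect and ±100 for the full control effect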); settings: HEK293T RXRa-UAS-bla, beta-lactamase ratio, antagonist mode; measured here: W530 green channel, cytotoxicity proxy
How it was run: (§1)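 Beta-lactamase reporter inhibition, read as CCF4 fluorescence ratio (ex 405, em 460/530 nm) after 2 h at RT. HEK293T UAS-bla cells, 2500/well, were stimulated with 9-cis-RA at 500 or 100 nM final alongside test compound for 18 h at 37 C.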

[20] = target: Retinoic acid receptor RXR-alpha (Homo sapiens) (UniProt P19793); test: as above; settings: HEK293T RXRa-UAS-bla, beta-lactamase ratio, antagonist mode
How it was run: as §1

Sequence of Retinoic acid receptor RXR-alpha (Homo sapiens) (P19793 whole entry, looked up): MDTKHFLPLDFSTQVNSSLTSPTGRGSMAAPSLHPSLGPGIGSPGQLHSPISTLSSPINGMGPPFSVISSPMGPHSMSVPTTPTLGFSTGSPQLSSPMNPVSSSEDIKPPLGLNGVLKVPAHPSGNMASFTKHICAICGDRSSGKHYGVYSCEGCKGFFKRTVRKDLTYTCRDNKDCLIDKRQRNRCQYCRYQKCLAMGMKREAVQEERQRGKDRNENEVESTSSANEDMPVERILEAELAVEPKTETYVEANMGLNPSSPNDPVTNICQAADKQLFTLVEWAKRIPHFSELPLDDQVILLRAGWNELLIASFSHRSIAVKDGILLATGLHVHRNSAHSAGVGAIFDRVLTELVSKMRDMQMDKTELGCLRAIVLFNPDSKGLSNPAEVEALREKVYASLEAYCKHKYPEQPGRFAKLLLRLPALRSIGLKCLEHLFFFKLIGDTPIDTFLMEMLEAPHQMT

C[C@@H]1CC2(OC(O)[C@]3(C)O[C@H]23)O[C@H]2C[C@@]3(C)[C@@H]4CC[C@H]5C(C)(C)C(O[C@@H]6OC[C@@H](O)[C@H](O)[C@H]6O)CC[C@@]56C[C@@]46CC[C@]3(C)[C@@H]12 (stereo partly drawn)
inactive: Potency [1] | Potency [2] | Potency [3] | Potency [4] | Potency [5] | Potency [6] | activation [9] 0.629%
active: Potency [7] 50.1 µM | Potency [8] 39.8 µM

C1CCCNCC1
-4.82%: max response [19]
inactive: Potency [10] > 92 µM | Potency [11] | Potency [12] | Potency [1] | Potency [2] | Potency [3] | Potency [4] | Potency [5] | Potency [6] | Potency [7] | Potency [13] | Potency [14] | Potency [15] | Potency [16] | Potency [17] | Potency [8] | Potency [18] | max response [20] 5.08% | activation [9] 0.178%

Cc1ccc(S(N)(=O)=O)cc1
inactive: Potency [10] > 92 µM | Potency [11] | Potency [12] | Potency [1] | Potency [2] | Potency [3] | Potency [4] | Potency [5] | Potency [6] | Potency [7] | Potency [13] | Potency [14] | Potency [15] | Potency [16] | Potency [17] | Potency [8] | Potency [18] | max response [20] 8.77% and 1.7% | activation [9] -0.842%
-1.11% and -7.98%: max response [19]

CC(=O)c1ccc(Cl)c(Cl)c1Cl
inactive: Potency [10] > 92 µM | Potency [11] | Potency [12] | Potency [1] | Potency [2] | Potency [3] | Potency [4] | Potency [5] | Potency [6] | Potency [7] | Potency [13] | Potency [14] | Potency [15] | Potency [16] | Potency [17] | Potency [8] | Potency [18] | max response [20] 5.75% | activation [9] -0.636%
-2.76%: max response [19]

CC(C)OCC1CO1 (stereo not drawn)
inactive: Potency [10] > 92 µM | Potency [11] | Potency [12] | Potency [1] | Potency [2] | Potency [3] | Potency [4] | Potency [6] | Potency [7] | Potency [13] | Potency [14] | Potency [15] | Potency [16] | Potency [17] | Potency [8] | Potency [18] | max response [20] 1.98% | activation [9] 0.457%
-11.4%: max response [19]

Nc1cc(C(=O)O)c(O)c(S(=O)(=O)O)c1
12.7%: max response [19]
inactive: Potency [10] > 92 µM | Potency [11] | Potency [12] | Potency [1] | Potency [2] | Potency [3] | Potency [4] | Potency [5] | Potency [6] | Potency [7] | Potency [13] | Potency [14] | Potency [15] | Potency [16] | Potency [17] | Potency [8] | Potency [18] | max response [20] 3.86% | activation [9] -2.49%

CC(=O)OC1CC(C)OC(C)O1 (stereo not drawn)
1.48% and -10.6%: max response [19]
inactive: Potency [10] > 92 µM | Potency [11] | Potency [12] | Potency [1] | Potency [2] | Potency [3] | Potency [4] | Potency [5] | Potency [6] | Potency [7] | Potency [13] | Potency [14] | Potency [15] | Potency [16] | Potency [17] | Potency [8] | Potency [18] | max response [20] 6% and 5.73% | activation [9] -3.53% and 1.99%

OC1CCCCC1
10.1%: max response [19]
inactive: Potency [10] > 92 µM | Potency [11] | Potency [12] | Potency [1] | Potency [2] | Potency [3] | Potency [4] | Potency [5] | Potency [6] | Potency [7] | Potency [13] | Potency [14] | Potency [15] | Potency [16] | Potency [17] | Potency [8] | Potency [18] | max response [20] -3.43% | activation [9] -0.284%

Cc1ccc(N)cc1[N+](=O)[O-]
inactive: Potency [10] > 92 µM | Potency [11] | Potency [12] | Potency [1] | Potency [2] | Potency [3] | Potency [4] | Potency [5] | Potency [6] | Potency [7] | Potency [13] | Potency [14] | Potency [15] | Potency [16] | Potency [17] | Potency [8] | Potency [18] | max response [20] -2.5% | activation [9] 0.886%
-2.06%: max response [19]

Cc1cccnc1
inactive: Potency [10] > 92 µM | Potency [11] | Potency [12] | Potency [1] | Potency [2] | Potency [3] | Potency [4] | Potency [5] | Potency [6] | Potency [7] | Potency [13] | Potency [14] | Potency [15] | Potency [16] | Potency [17] | Potency [8] | Potency [18] | max response [20] 7.72% | activation [9] 0.348%
-1.12%: max response [19]

COc1cc(-c2ccc(N=C=O)c(OC)c2)ccc1N=C=O
inactive: Potency [10] > 92 µM | Potency [11] | Potency [12] | Potency [1] | Potency [2] | Potency [3] | Potency [4] | Potency [5] | Potency [6] | Potency [7] | Potency [13] | Potency [14] | Potency [15] | Potency [16] | Potency [17] | Potency [8] | Potency [18] | max response [20] -6.94% | activation [9] 0.786% and 6.25%
-13.8%: max response [19]

CC(=O)Nc1cccc(C)c1
1.11%: max response [19]
inactive: Potency [10] > 92 µM | Potency [11] | Potency [12] | Potency [1] | Potency [2] | Potency [3] | Potency [4] | Potency [5] | Potency [6] | Potency [7] | Potency [13] | Potency [14] | Potency [15] | Potency [16] | Potency [17] | Potency [8] | Potency [18] | max response [20] 1.56% | activation [9] 0.306%

C=C1CC[C@H](O)C/C1=C/C=C1\CCC[C@]2(C)[C@@H]([C@H](C)CCCC(C)C)CC[C@@H]12
inactive: Potency [10] > 92 µM | activation [9] 5.81%
active: activity change, negative = cytotoxicity [11] -102% | Potency [12] 39.8 µM | Potency [1] 50.1 µM | Potency [2] 50.1 µM | Potency [3] 39.8 µM | Potency [4] 50.1 µM | Potency [7] 50.1 µM | Potency [13] 50.1 µM | Potency [15] 39.8 µM | Potency [16] 50.1 µM | Potency [17] 31.6 µM | Potency [8] 39.8 µM | Potency [18] 50.1 µM
